# Bioassay records as filed in PubChem.
# Pf growth 48h = P. falciparum growth inhibition at 48 hours (one generation); P. falciparum luciferase growth in erythrocytes, 48 h; Potency, µM (top dose mostly 28.7 µM), for inactives: at the highest dose activity change, negative = inhibition, most hits filed as inhibitors; 310,000 tested, 5.9% active; AID 504832; further: potency means the concentration at half of the fitted maximal effect; on the % scale 0 is the no-effect control and ±100 the full control effect
#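 In quantitative HTS format, infected erythrocytes bearing luciferase-reporter parasites were treated for a single generation at 37 C. Luminescence after adding detection reagent served as the growth measure.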
# Pf growth 96h = P. falciparum growth inhibition at 96 hours; Potency, µM (titrated, usually from 28.7 µM), without a hit: at the highest dose activity change, negative = inhibition, actives largely listed as inhibitors; 320,000 tested, 6.9% active; P. falciparum luciferase reporter growth, 96 h; further: potency means the concentration at half of the fitted maximal effect; on the % scale 0 is the no-effect control and ±100 the full control effect
#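 Two parasite generations (96 h, 37 C, 5% CO2) of compound exposure in infected erythrocytes (0.05% parasitemia, 2% hematocrit). Luciferase-reporter P. falciparum; decreased luminescence indicates inhibited growth, aimed at apicoplast-acting delayed death.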
# CHX counter = counter-screen for Shiga toxin inhibitors: cycloheximide protein synthesis inhibition; 300,000 tested, 12% active; AID 2314; max response, %; cell reporter, cycloheximide protein synthesis inhibition counterscreen; in the data active means max response mostly above about 13%, no sharp cut-off; inactive means mostly below about 14%; further: read at 38.3 µM for the half of the compounds with a filed dose; 0% is about no effect
# Shiga toxin inh = inhibitors of Shiga toxin in Vero cells; Vero cells, Shiga toxin protein synthesis inhibition reporter; inhibition, % at 38.7 µM; 290,000 tested, 9.2% active; AID 2315; in the data active means inhibition mostly above about 28%, no sharp cut-off; inactive means mostly below about 43%; further: 0% is about no effect
# * = called active by the depositor; ? = inconclusive; · = no result shown. Most compounds without a hit are left out; they make up all but 21% or so of the library. Unless noted, the call rests on the fitted dose curve; in most records, active means well fitted inhibition curve with a large enough effect; inconclusive means small, poorly fitted or top-dose-only effect, or another doubt; inactive means no such curve, though single readings can be large or run the other way.
SMILES,Pf growth 48h,Pf growth 96h,CHX counter,Shiga toxin inh
COc1ccc(CCNC(=O)CSc2ccc3nnc(CCNC(=O)c4ccccc4)n3n2)cc1OC,24%,-16%,-3,-2
CCN1C(=O)[C@H]2[C@@H](c3ccc(-c4ccccc4)cc3)N[C@@](C)(C(=O)OC)[C@H]2C1=O,9.3µM*,?,·,·
CCc1ccccc1NC(=O)C1COc2ccccc2O1 (stereo not given),?,2.9µM*,7,·
COc1ccc(C2CC2/C(C)=N/OC(=O)c2cccs2)cc1 (stereo not given),·,?,14,17
COCCNC(=O)c1nn2cccnc2c1Cl,·,0%,-6,-10
Cc1ccc(C)c(NC(=O)CCCCCCCCCCC2COCCO2)c1 (stereo not given),-4%,13µM*,-8,-14
CCCC(=O)C1=C(N2CCCCC2)CC(C)(C)C(C(=O)OC)C1=O (stereo not given),12%,39%,-3,12
Oc1cccc2ccc[n+](CC(O)Cn3c4ccccc4c4ccccc43)c12 (stereo not given),1µM*,?,-2,-6
Cc1nn2c(N3CCN(CCO)CC3)c3c(nc2c1-c1ccccc1)CCCC3,8.3µM*,?,-1,-13
O=C(Nc1nn[nH]n1)c1cc(-c2ccc(Cl)c(Cl)c2Cl)nc2ccccc12,-4%,2.3µM*,12,-3
O=C(Nc1ccc(Cl)c(Cl)c1)Nc1ccc(N2CCCC2)c(S(=O)(=O)Nc2ccccc2Cl)c1,13µM*,3.7µM*,8,18
CC(=O)NNc1ncnc2c1cnn2-c1ccc(C)c(Cl)c1,124%,8.3µM*,38*,68*
Cc1ccc(S(=O)(=O)N(CC(=O)N2CCC(C)CC2)c2ccccc2)cc1,12µM*,29%,3,41
Oc1ccc2ccccc2c1-c1sc(Nc2ccccc2)n[n+]1-c1ccc(F)cc1,?,?,1,-4
O=[N+]([O-])c1ccccc1N/N=C/c1c[nH]c2ccccc12,123%,371%,67*,88*
Cc1nonc1OC(C)CNc1ccc([N+](=O)[O-])cc1 (stereo not given),3.7µM*,24%,8,-14
Cc1nc2ccc(C(=O)N3CCCC(CO)(Cc4ccc(F)cc4F)C3)cc2nc1C (stereo not given),?,5%,-2,-2
CN(C(=O)CN1CCN(c2ccccc2F)CC1)C1CCCc2ccccc21 (stereo not given),-6%,16%,-6,-3
Cc1ccsc1C(=O)OCC(=O)N1CCN(C(=O)c2ccco2)CC1,18%,8%,33,26*
Cc1ccc2oc(C(=O)Nc3nnc(C)s3)c(C)c2c1,·,187%,17*,50
CN(C(=O)COC(=O)C1=COCCO1)c1c(N)n(Cc2ccccc2)c(=O)[nH]c1=O,-15%,4%,·,·
Cc1nnc(SCC(=O)N2N=C(c3ccc(Cl)cc3)CC2c2ccco2)[nH]c1=O (stereo not given),27%,39%,18*,46
NC(=O)c1ccc(NC(=O)c2cnc3ccccc3n2)cc1,88%,96%,37*,80*
Cc1ccc(-c2nc3c(c(SCC(=O)N4CCOCC4)n2)Cc2c(CO)cnc(C)c2O3)cc1,7.4µM*,-14%,7,-1
Cc1ccc(NC(=O)NC2CC(=O)N(c3ccc4c(c3)OCCO4)C2)cc1F (stereo not given),-2%,?,·,·
SMILES,Pf growth 48h,Pf growth 96h,CHX counter,Shiga toxin inh
Cc1ccc(NC(=O)C2CCCN2C(=O)Oc2ccccc2)cc1 (stereo not given),7%,-15%,-1,10
CN(CC(=O)Nc1ccc(S(=O)(=O)N2CCCC2)cc1)CC(=O)Nc1ccc(F)c(F)c1F,10µM*,?,9,-3
Cc1ccc(/C(O)=C2/C(=O)C(=O)N(c3ccccn3)C2c2ccc(F)cc2)cc1 (stereo not given),-16%,-25%,19*,66
O=C(Nc1ccc(Cn2ccnc2)cc1)c1cccc(C(F)(F)F)c1,?,?,3,-7
COc1ccc(C(=O)Nn2c(CCC(=O)O)ccc2-c2ccc(C)cc2)cc1OC,-14%,20%,7,-15
COC(=O)Cc1nc(Nc2ccccc2)sc1C,17%,42%,12*,10
Cc1ccc(Nc2ccc([N+](=O)[O-])nc2[N+](=O)[O-])cc1,?,?,22*,-2
